The list is not random: actives were taken first. Their share in the collection is about 3.2%.
FLuc inh = qHTS Assay for Inhibitors of Firefly Luciferase. 72,000 tested, 2.2% active. purified firefly luciferase, luminescence, 8 min. Luciferin 4-monooxygenase (Photinus pyralis), P08659. AID 411, 2009. Potency, µM (titrated, usually from 57.1 µM), without a hit: at the top dose activity change, negative = inhibition, most hits filed as inhibitors; active = well fitted inhibition curve with a large enough effect; inconclusive = small, poorly fitted or top-dose-only effect; also: % is scaled to controls: 0 for no effect and ±100 for the full control effect; nearly all actives have a fitted effect of over 40% in size
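Luminescence read-out after 8 min at room temperature; enzyme reaction used luciferin plus 10 uM ATP (linear range) in imidazole buffer pH 7.2 with KCl, MgCl2, Tween 20 and BSA. Each sample was run as a titration.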
GBA mod = Glucocerebrosidase; Lysosomal acid glucosylceramidase (Homo sapiens), P04062; purified enzyme, resorufin glucoside fluorescence (screen aimed at inhibitors), 20 min; Potency, µM; 48,000 tested, 1.1% active; in the data active = potency below about 15 µM; inconclusive = mostly about 16 µM to 33 µM;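 also: the screen sought inhibitors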
Target sequence (P04062 whole entry, looked up): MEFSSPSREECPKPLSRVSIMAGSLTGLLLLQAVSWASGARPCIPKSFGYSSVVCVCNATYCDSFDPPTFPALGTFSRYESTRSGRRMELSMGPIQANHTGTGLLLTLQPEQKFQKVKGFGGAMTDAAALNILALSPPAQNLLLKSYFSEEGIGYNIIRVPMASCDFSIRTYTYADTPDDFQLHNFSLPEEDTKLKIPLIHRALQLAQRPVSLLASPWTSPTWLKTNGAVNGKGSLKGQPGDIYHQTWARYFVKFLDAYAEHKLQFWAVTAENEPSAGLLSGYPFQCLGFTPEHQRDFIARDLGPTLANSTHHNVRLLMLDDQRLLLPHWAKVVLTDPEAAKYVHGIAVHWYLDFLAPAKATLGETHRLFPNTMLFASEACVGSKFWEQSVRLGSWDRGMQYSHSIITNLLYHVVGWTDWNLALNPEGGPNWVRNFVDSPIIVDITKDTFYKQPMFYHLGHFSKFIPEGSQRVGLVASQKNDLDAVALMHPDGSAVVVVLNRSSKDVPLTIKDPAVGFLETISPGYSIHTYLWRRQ
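Wild-type enzyme at 0.2 nM final in 50mM citric acid/KH2PO4, 10mM sodium taurocholate, 0.01% tween-20, pH 5.9, with resorufin beta-D-glucopyranoside at 30 uM final. Compounds titrated, 20 min at RT, red fluorescence read; AC50 from titration.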
Bst PK mod = Pyruvate Kinase; purified pyruvate kinase, luminescence ATP production; ribose 5-phosphate activator present at AC10; Potency, µM; 51,000 tested, 1.2% active; in the data active = potency below about 11 µM; inconclusive = mostly about 12 µM to 25 µM;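 the screen sought inhibitors and activators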;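 also: scaled between full activation by ribose 5 phosphate and full inhibition by luteolin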
* = called active by the depositor; i = inactive; ? = inconclusive; . = no result given; [ ] = remark or other dose. Potency is read from the fitted curve at half-maximal effect.

SMILES | FLuc inh | GBA mod | Bst PK mod
CCN1CCN(Cc2ccc(NC(=O)Nc3ccccc3Cl)cc2)CC1 | 15.8µM* | . | .
COc1ccc2nc(N3CCCC3)c(C#N)cc2c1 | -11.1% | >76.9 | >57
CCN(CC)c1ccc2cc(C(=O)Nc3cccnc3N3CCOCC3)c(=O)oc2c1 | -0.3% | . | >57
CN(C)c1ccc(-c2nccc(Nc3ccc(F)cc3)n2)cc1 | -8.5%[2.29 µM] | . | .
CSc1nc2ccc(NC(=O)C3CCCO3)cc2s1 (stereo not drawn) | 25.1µM* | >76.9 | i
COc1ccccc1NC(=O)CN1CCN(CC(=O)Nc2ccc(F)cc2)CC1 | -4.1% | i | >57
Fc1cccc2sc(Nc3nnc(-c4ccccc4)o3)nc12 | 12.6µM* | >76.9 | i
CCCCCN=c1ccn(Cc2ccccc2)c2ccccc12 | 25.1µM* | . | .
Cc1cccc(OCC(=O)Nc2cc(C)ccc2O)c1 | -4.1% | >76.9 | >57
O=C(CCC(=O)N1CCc2ccccc21)N1CCc2ccccc21 | 0.2% | >76.9 | >57
Cc1ccc(S(=O)(=O)N[C@H]2COC(=O)[C@@H](C)COC(=O)[C@H](C)NC(=O)C/C=C\[C@H]2C)cc1 | -0.3%[11.4 µM] | . | .
COc1ccc(Nc2nc(N)nc(CN3CCc4ccccc4C3)n2)cc1 | 2.6% | . | .
O=C(O)c1cccc(N=Nc2c(S(=O)(=O)O)ccc3c2C(=O)c2ccccc2C3=O)c1O | -1.0%[11.4 µM] | . | .
O=c1[nH]c2ccccc2c2nc3ccccn3c12 | ? | >76.9 | 4.33*
COc1ccc(-n2nc3ccccc3n2)cc1 | -11.3% | >76.9 | .
Cn1cccc1C(=O)N1CCC2(CCN(Cc3nccs3)CC2)CC1 | -0.8%[11.4 µM] | . | .
FC(F)(F)c1cc(-c2ccco2)nc(-n2cnc3ccccc32)n1 | 1.8% | 11.8* | >57
COc1cc2c(cc1OC)-c1cc3nc4ccccc4nc3n1C(C)(C)C2 | 0.1% | . | .
NC1(C(=O)NC2(C(=O)O)CCCC2)CCCC1 | -0.1%[11.4 µM] | . | .
COc1ccc(C2NC(=O)NC3=C2CCc2ccccc23)cc1 (stereo not drawn) | 4.4% | >76.9 | .
CCN1CCN(Cc2ccccc2NC(=O)Nc2ccc(C)cc2)CC1 | 3.2% | >76.9 | >57
COc1ccc(-c2nnc(SCC(=O)/C(C#N)=C(\C)N)o2)cc1 | 5.01µM* | >76.9 | .
Cn1cccc1C(=O)OCc1cc(Cl)cc2c1OCOC2 | -1.9% | 12.2* | >57
O=C(O)CCCNc1cc(N2CCC3(CC2)OCCO3)c2noc3c2c1C(=O)c1ccccc1-3 | 25.1µM* | 11.8* | i
Cc1ccn2c(-c3csc(NCc4ccco4)n3)c(C)nc2c1 | -2.5% | . | .
SMILES | FLuc inh | GBA mod | Bst PK mod
O=C(Cn1nnc(-c2ccc(CN3CCOCC3)cc2)n1)N1CCCc2ccccc21 | -0.8% | >76.9 | 5.56*
Cc1sc2nc(SCC(=O)NCc3ccco3)n(-c3ccccc3)c(=O)c2c1C | 1.5% | >76.9 | >57
CSc1nc2[nH]c3c(c2c2ncnn12)CCCC3 | -3.6%[25.5 µM] | . | 0.423*
CCOc1cccc2cc(C(=O)Nc3nccs3)c(=O)oc12 | -1.0% | >76.9 | >57
C=C[C@@]1(C)C=C2CC[C@@H]3[C@](C)(CCC[C@@]3(C)C(=O)O)[C@H]2CC1 | 4.0%[11.4 µM] | . | .
Cc1occc1C(=O)Nc1ccc2ccccc2c1 | 20µM* | . | .
CN1C[C@@H](O)[C@@H](O)[C@@H](O)[C@@H]1CO | 3.0% | . | .
FC(F)(F)c1ccccc1-c1nc(NCCN2CCOCC2)c2ccccc2n1 | 1.5%[2.29 µM] | . | .
O=C(COC(=O)c1ccc[nH]c1=O)c1ccc(Cl)s1 | -17.4% | >76.9 | >57
Clc1ccc(CSc2ncn[nH]2)cc1 | -1.0% | . | .
Cc1nn2cc(-c3ccc(Cl)cc3)nc2s1 | 3.16µM* | >76.9 | ?
CCNc1ncc2nc(-c3ccc(Cl)cc3)c(=O)n(C)c2n1 | -4.8%[11.4 µM] | . | .
O=c1cnc2cnc(Oc3ccccc3)nc2n1C[C@H]1CCCO1 | 0.4%[11.4 µM] | . | .
O=C1C2=CC[C@H]3C(=O)N(Cc4ccccc4)C(=O)[C@@H]3[C@@H]2[C@H](O)[C@@H]2O[C@H]12 | -1.0%[11.4 µM] | . | .
N#CC1=C(N)C(C#N)(C#N)[C@H](c2c(F)cccc2F)[C@H]2CC3(CC=C12)OCCO3 | -2.1% | 13.6* | >57
COc1ccccc1CCn1c(=O)c(-c2cc(F)cc(F)c2)nc2cncnc21 | 0.1%[11.4 µM] | . | .
CC(C)Oc1cccc(-n2c(CCc3c[nH]c4ccc(Br)cc34)nc3ccccc3c2=O)c1 | 1.0% | . | .
Cc1nn(-c2nc3ccccc3[nH]2)c(N)c1-c1ccccc1 | 7.94µM* | >76.9 | 2.85*
Cc1cc(NCCCN2CCOCC2)n2ncc(-c3ccccc3)c2n1 | 12.6µM* | i | .
O=C(NCCO)c1ccc2[nH]c3c(c2c1)CCCC3 | 15.8µM* | . | .
CCn1c(/C=N/n2cnnc2)nc2ccccc21 | 1.8% | . | .
COc1cccc(C(=O)/C=C/Nc2cc(C)ccc2O)c1 | 7.94µM* | >76.9 | 5.62*
COc1ccc(-c2nnc(SCC(=O)Nc3cc(C)on3)n2N)cc1OC | 0.5% | >76.9 | >57
Cc1ccc(Nc2nc(N)nc(CN3CCN(C)CC3)n2)cc1 | 1.7% | >76.9 | >57
N#C/C(=N\O)c1nc(-c2ccccc2)cs1 | -2.0%[25.5 µM] | . | >25.6
SMILES | FLuc inh | GBA mod | Bst PK mod
COc1ccc(N2CCN(Cc3cc(=O)oc4cc(-c5ccccc5)c(O)cc34)CC2)cc1 | 1.6% | >76.9 | >57
Clc1ccc2c(NC3CCC(N4CCCCC4)CC3)ccnc2c1 (stereo not drawn) | 2.0%[11.4 µM] | . | .
CCOC(=O)N/N=C1/C[C@@H](O)[C@@H](O)[C@@H]2[C@@H]3C(=O)N(C4CCCCC4)C(=O)[C@H]3CC[C@H]12 | -0.6%[11.4 µM] | . | .
CC(C)NC(=O)N1CCC2(CC1)CCN(S(=O)(=O)c1ccccc1)CC2 | 1.0%[11.4 µM] | . | .
CCN(CC)S(=O)(=O)c1ccc2c(c1)c(=O)c(C(=O)NCCN(C)CCc1ccccc1)cn2C | 1.5% | 5.58* | >57
CCc1cc2c(=O)c(-c3ccc4c(c3)OCCO4)coc2cc1OC(=O)c1ccco1 | -17.9% | >76.9 | i
O=CN1CCN(C[C@H](O)CN2CCCCC2)CC1 | 0.4%[11.4 µM] | . | .
Oc1c(/C=N/c2ncn[nH]2)ccc2ccccc12 | -0.8% | . | .
Cc1cnc(CNc2ccnc(-c3ccc(C(=O)N(C)C)cc3)n2)cn1 | 1.3%[2.29 µM] | . | .
Cc1nc2ccccc2n1-c1nc(-c2ccco2)cc(C(F)(F)F)n1 | 1.4% | >76.9 | >57
Cc1cc(=O)n2[nH]c(-c3ccc(Cl)cc3)cc2n1 | 15.8µM* | . | ?
CC(=O)Nc1ccc(O)cc1 | -0.9% | . | .
Cc1nc(NCc2ccc3c(c2)OCO3)c2oc3ccccc3c2n1 | 1.3% | >76.9 | >57
O=C(c1csnn1)N1CCC2(CCCN(Cc3ccccc3)C2)CC1 | 2.1%[11.4 µM] | . | .
OC[C@@H](O)[C@@H](O)[C@@H](O)[C@@H](O)c1nc2ccc(Cl)cc2[nH]1 | 2.4%[11.4 µM] | . | .
N#CCCn1c(=O)c(CCc2ccccc2)nc2cnc(Oc3cccc(Cl)c3)nc21 | 0.0%[11.4 µM] | . | .
CC(=O)N1CCC2(CC1)CCN(C(c1ccccc1)c1ccccc1)CC2 | 0.0%[11.4 µM] | . | .
Oc1[nH]c2ccccc2c1C=NCC1CCCO1 (stereo not drawn) | -0.2% | >76.9 | >57
CN(C)Cc1cc(O)c(O)c(CN(C)C)c1 | -1.9%[11.4 µM] | . | .
COC(=O)c1ccc(NC(=O)Nc2ccc(F)cc2)cc1 | 20µM* | >76.9 | i
COc1cc(NC(=O)c2cc3sccc3n2C)cc(OC)c1 | 12.6µM* | . | 4.03*
CCCn1c(=N)n(CC(O)COc2cccc(C)c2)c2ccccc21 (stereo not drawn) | -0.6% | 12.1* | >57

Bioassay records: PubChem BioAssay, National Center for Advancing Translational Sciences (NCATS)
